This note sets out measurements from PubChem BioAssay (EPA / NIEHS).

Read-out in assay [1]: TIMP metallopeptidase inhibitor 1 (TIMP1), TIMP1 (gene 7076)
Description: BSK_MyoF_TIMP1: BioMAP Diversity Plus: MyoF Assay for TIMP metallopeptidase inhibitor 1 (TIMP1) Biomarker Activity (AID 2284269). Particulars: primary human lung fibroblasts. The method in brief:
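Primary human lung fibroblasts, MyoF multiplex system; chemical exposure 24 h; TIMP-1 by ELISA; positive fitting direction vs DMSO control.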

Read-out in assay [2]: Matrix Metallopeptidase 1 (MMP1), MMP1 (gene 4312)
The experiment in a line: BSK_BF4T_MMP1: BioMAP Diversity Plus: BF4T Assay for Matrix Metallopeptidase 1 (MMP1) Biomarker Activity (AID 2284270). The settings on record: primary human bronchial epithelial cells with fibroblasts. The method in brief: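 MMP-1 quantified by ELISA in primary human bronchial epithelial/dermal fibroblast co-cultures, 24 hours post-dosing, with DMSO as baseline; parallel sulforhodamine B staining (560 nm) tracks overt cytotoxicity.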

Read-out in assay [3]: Matrix Metallopeptidase 3 (MMP3), MMP3 (gene 4314)
The experiment in a line: BSK_BF4T_MMP3: BioMAP Diversity Plus: BF4T Assay for Matrix Metallopeptidase 3 (MMP3) Biomarker Activity (AID 2284271). The settings on record: primary human bronchial epithelial cells with fibroblasts. The method in brief: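 MMP-3 level read by ELISA after 24 h chemical exposure of bronchial epithelial cell/dermal fibroblast co-cultures, fitted upward relative to DMSO. Parallel cultures stained with 0.1% SRB after TCA fixation gauge overt cytotoxicity.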

Read-out in assay [4]: Tissue plasminogen activator (tPA), PLAT (gene 5327)
The experiment in a line: BSK_BF4T_tPA: BioMAP Diversity Plus: BF4T Assay for Tissue plasminogen activator (tPA) Biomarker Activity (AID 2284272). Particulars: primary human bronchial epithelial cells with fibroblasts. The essentials: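 tPA level quantified by ELISA at 24 h post-treatment in bronchial epithelial/dermal fibroblast co-cultures, gain of signal scored against DMSO baseline. Parallel cultures stained with 0.1% SRB (560 nm) to flag overt cytotoxicity.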

Read-out in assay [5]: Plasminogen Activator Inhibitor-1 (PAI1), SERPINE1 (gene 5054)
Description: BSK_BF4T_PAI1: BioMAP Diversity Plus: BF4T Assay for Plasminogen Activator Inhibitor-1 (PAI1) Biomarker Activity (AID 2284273). The settings on record: primary human bronchial epithelial cells with fibroblasts. The essentials: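 PAI-1 levels quantified by ELISA 24 h post-dosing in bronchial epithelial cell plus dermal fibroblast cultures. Signal gain referenced to DMSO baseline. Sulforhodamine B total-protein staining of parallel wells checked cytotoxicity.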

The nature of assay [6]: BSK_BF4T_SRB: Viability Assessment in the BioMAP Diversity Plus: BF4T Assay (AID 2284274).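 As to AC50: measured 24 h after compound addition.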 The settings on record: primary human bronchial epithelial cells with fibroblasts. The method in brief:
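Cytotoxicity measured as total protein: cells fixed with 10% TCA, stained with 0.1% SRB, read at 560 nm. Bronchial epithelial/dermal fibroblast co-culture, 24 h after dosing, with positive-direction fitting relative to DMSO.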

Read-out in assay [7]: urokinase Plasminogen Activator (uPA), PLAU (gene 5328)
The experiment in a line: BSK_BF4T_uPA: BioMAP Diversity Plus: BF4T Assay for urokinase Plasminogen Activator (uPA) Biomarker Activity (AID 2284275). Particulars: primary human bronchial epithelial cells with fibroblasts. The essentials: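 uPA levels measured by ELISA at 24 hours in BF4T cultures (bronchial epithelial cells plus dermal fibroblasts) and compared with DMSO; cytotoxicity tracked in parallel cultures by sulforhodamine B staining.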

Read-out in assay [8]: Matrix Metallopeptidase 9 (MMP9), MMP9 (gene 4318)
The experiment in a line: BSK_BF4T_MMP9: BioMAP Diversity Plus: BF4T Assay for Matrix Metallopeptidase 9 (MMP9) Biomarker Activity (AID 2284276). Particulars: primary human bronchial epithelial cells with fibroblasts. The method in brief: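 MMP-9 levels were measured by ELISA after 24 h exposure of bronchial epithelial cell/dermal fibroblast co-cultures, with DMSO as baseline. Parallel cultures were stained with 0.1% SRB after TCA fixation, read at 560 nm, to flag overt cytotoxicity.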

Read-out in assay [9]: Interleukin-8 (IL8), CXCL8 (gene 3576)
The experiment in a line: BSK_IMphg_IL8: BioMAP Diversity Plus: IMphg Assay for Interleukin-8 (IL8) Biomarker Activity (AID 2284277). Particulars: primary human endothelial cells with macrophages. The essentials: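 IL-8 levels were measured by ELISA 24 h after dosing in primary human venular endothelial cell–macrophage cultures, referenced to DMSO; parallel SRB staining monitored overt cytotoxicity.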

Read-out in assay [10]: Intercellular Adhesion Molecule 1 (ICAM1), ICAM1 (gene 3383)
The experiment in a line: BSK_BE3C_ICAM1: BioMAP Diversity Plus: BE3C Assay for Intercellular Adhesion Molecule 1 (ICAM1) Biomarker Activity (AID 2284278).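 As to outcome: cell-surface ICAM-1 protein level quantified by ELISA.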 Particulars: primary human bronchial epithelial cells. The method in brief:
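ELISA read-out of ICAM-1 on human lung bronchial epithelial primary cells, 24 h post-dosing; positive-direction curve fit, DMSO = baseline. SRB total-protein staining of parallel cultures flagged overt cytotoxicity.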

Read-out in assay [11]: Interferon-inducible T-cell alpha chemoattractant (ITAC), CXCL11 (gene 6373)
Description: BSK_BE3C_ITAC: BioMAP Diversity Plus: BE3C Assay for Interferon-inducible T-cell alpha chemoattractant (ITAC) Biomarker Activity (AID 2284279). Particulars: primary human bronchial epithelial cells. The essentials:
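Steps: dose human bronchial epithelial cells with chemical; incubate 24 h; measure I-TAC by ELISA; fit endpoint in positive direction against DMSO control. Cytotoxicity was checked in parallel cultures by SRB staining at harvest.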

Read-out in assay [12]: Interleukin-8 (IL8), CXCL8 (gene 3576)
The experiment in a line: BSK_BE3C_IL8: BioMAP Diversity Plus: BE3C Assay for Interleukin-8 (IL8) Biomarker Activity (AID 2284280). Particulars: primary human bronchial epithelial cells. The method in brief: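 Measured at 24 h after treatment, IL-8 from human primary bronchial epithelial cells is determined by ELISA, and the response is modelled as increasing relative to DMSO negative control.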

Read-out in assay [13]: Epidermal growth factor receptor (EGFR), EGFR (gene 1956)
The experiment in a line: BSK_BE3C_EGFR: BioMAP Diversity Plus: BE3C Assay for Epidermal growth factor receptor (EGFR) Biomarker Activity (AID 2284281). The settings on record: primary human bronchial epithelial cells. The method in brief:
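Measured 24 h after dosing in primary human bronchial epithelial cultures, EGFR was read by ELISA; gain of signal over DMSO control defined activity.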

Read-out in a further assay: KRT18 (gene 3875)
The experiment in a line: BSK_BE3C_Keratin818: BioMAP Diversity Plus: BE3C Assay for Keratin 818 Biomarker Activity (AID 2284282). Particulars: primary human bronchial epithelial cells. The essentials: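 ELISA read-out of Keratin 8/18 in BE3C human bronchial epithelial cultures, 24 h post-dosing; positive-direction fit vs DMSO baseline.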

Read-out in assay [14]: Matrix Metallopeptidase 9 (MMP9), MMP9 (gene 4318)
Description: BSK_BE3C_MMP9: BioMAP Diversity Plus: BE3C Assay for Matrix Metallopeptidase 9 (MMP9) Biomarker Activity (AID 2284283). Particulars: primary human bronchial epithelial cells. The essentials: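 Cells were dosed, incubated 24 h, then assayed for MMP-9 by ELISA; activity was fitted upward against DMSO. The system used human lung primary bronchial epithelial cells, with SRB total-protein staining run alongside for cytotoxicity.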

Read-out in assay [15]: Plasminogen activator inhibitor-1 (PAI1), SERPINE1 (gene 5054)
Description: BSK_CASM3C_PAI1: BioMAP Diversity Plus: CASM3C Assay for Plasminogen activator inhibitor-1 (PAI1) Biomarker Activity (AID 2284284). Particulars: primary human coronary artery smooth muscle cells.

Read-out in assay [16]: Monocyte Chemoattractant Protein-1 (MCP1), CCL2 (gene 6347)
Description: BSK_hDFCGF_MCP1: BioMAP Diversity Plus: hDFCGF Assay for Monocyte Chemoattractant Protein-1 (MCP1) Biomarker Activity (AID 2284285). The settings on record: primary human foreskin fibroblasts. The method in brief:
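MCP-1 ELISA readout was taken 24 hours after dosing primary human dermal fibroblasts in the hDFCGF system, with DMSO as baseline. Parallel sulforhodamine B staining of total protein tracked overt cytotoxicity.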

Read-out in assay [17]: Vascular cell adhesion molecule 1 (VCAM1), VCAM1 (gene 7412)
The experiment in a line: BSK_IMphg_VCAM1: BioMAP Diversity Plus: IMphg Assay for Vascular cell adhesion molecule 1 (VCAM1) Biomarker Activity (AID 2284286). Particulars: primary human endothelial cells with macrophages. The essentials: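 ELISA read-out of VCAM-1 on venular endothelial cell/macrophage co-cultures at 24 h post-treatment, with DMSO as baseline and positive-direction fitting. Parallel sulforhodamine B total-protein staining (560 nm) served as the overt cytotoxicity measure.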

Read-out in assay [18]: Intercellular Adhesion Molecule 1 (ICAM1), ICAM1 (gene 3383)
The experiment in a line: BSK_hDFCGF_ICAM1: BioMAP Diversity Plus: hDFCGF Assay for Intercellular Adhesion Molecule 1 (ICAM1) Biomarker Activity (AID 2284287). The settings on record: primary human foreskin fibroblasts. The method in brief: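 ICAM-1 ELISA readout 24 h after dosing, DMSO as baseline, in human dermal foreskin fibroblast cultures. Cytotoxicity checked in parallel wells by SRB staining (0.1% SRB, 10% TCA fixation, 560 nm).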

Read-out in another assay: CD40, CD40 (gene 958)
The experiment in a line: BSK_IMphg_CD40: BioMAP Diversity Plus: IMphg Assay for CD40 Biomarker Activity (AID 2284288). Particulars: primary human endothelial cells with macrophages. The method in brief:
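ELISA read-out of cell-surface CD40 at 24 h in human venular endothelial cell/macrophage co-cultures. Activity fitted in the positive direction against DMSO; parallel SRB staining (560 nm) gauges overt cytotoxicity.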

Values joined by “and” are separate entries in the source; they are usually repeats but may differ in a detail not shown here. Identical values can stand only once. A structure can be active in one record and inactive in another. Active and inactive are the calls of the source. The calls were made as follows: active = hit-call score of the fitted dose curve at least 0.9, where 1 is the maximum; inactive = score below 0.9.

As for `O=C(O)C(F)(F)C(F)(F)C(F)(F)C(F)(F)C(F)(F)C(F)(F)C(F)(F)C(F)(F)C(F)(F)F`, the AC50 was 50.6 µM (active) and 37.4 µM (active) in [1]; 14.1 µM (active) and 11 µM (active) in assay [2]; 18.5 µM (active) and 21.3 µM (active) in assay [3]; 34.6 µM (active) and 17.3 µM (active) in assay [4]; 22.9 µM (active) and 24.8 µM (active) in [5]; 17.7 µM (active) and 19.3 µM (active) in [6]. Also, the AC50 in [7] was 14.6 µM (active) and 18 µM (active); in assay [8], 20 µM (active) and 20.5 µM (active); in assay [10], 16.9 µM (active) and 14.6 µM (active); in assay [11], 12.8 µM (active) and 13.7 µM (active); in [12], 10.1 µM (active) and 14.2 µM (active); in assay [13], 7.27 µM (active). Besides, the concentration at half-maximal activity (AC50) with KRT18 (gene 3875) was 14.5 µM (active); in [14] it was 15.1 µM (active) and 17.4 µM (active); in assay [16], 56.1 µM (active) and 56.6 µM (active); in assay [17], 54.8 µM (active) and 26.9 µM (active); in assay [18] it was 49.8 µM (active) and 49 µM (active); in the assay with CD40, CD40 (gene 958) it was 45.9 µM (active) and 42.3 µM (active). Also, the outcome (in assay [9]; in [13]; in the assay with KRT18 (gene 3875); in [15]) was inactive.

On to `O=S(=O)(O)C(F)(F)C(F)(F)C(F)(F)C(F)(F)C(F)(F)C(F)(F)F`, for which the result in assay [1], in assay [2], in [3], in assay [4], in [5] and in assay [6] was inactive. The outcome in assay [7], in assay [8], in [9], in assay [10], in assay [11] and in [12] was inactive. For the same compound, the result (in assay [13]; with KRT18 (gene 3875); in [14]; in [15]; in [16]; in [17]) was inactive. Further, the outcome is “inactive” in assay [18] and “inactive” with CD40, CD40 (gene 958). The AC50 in assay [9] is 22.9 µM (active).

In the case of `O=C(O)C(F)(F)C(F)(F)C(F)(F)C(F)(F)C(F)(F)F`, the outcome in assay [1], in assay [2], in assay [3], in [4], in [5] and in assay [6] was inactive. Besides, the result in [7], in assay [8], in assay [9], in [10], in assay [11] and in assay [12] was inactive. In addition, the result (in assay [13]; with KRT18 (gene 3875); in assay [14]; in assay [15]; in [16]; in [17]) was inactive. Further, the outcome in [18] was “inactive”; with CD40, CD40 (gene 958), “inactive”.

One may read the AC50 as the midpoint of the concentration-response curve, whichever way the signal moves.
